MEKK2wt PB1 HTS = raises or lowers MEK5 binding to wildtype human MEKK2 PB1 domain | bead flow cytometry, Alexa488-MEK5 binding to MEKK2 WT; actives lie on both sides | AID 1531 | binding response (% of control), % at 10 µM | 290,000 compounds, 1.1% hits | Q9Y2U5; in the data active = binding response below about 67% or above about 130%; inconclusive = no clear call, values can overlap the other calls; inactive = in between
PREPL inhibitor = human PREPL enzyme inhibition | recombinant PREPL, fluorescence polarization activity-based probe | inhibition, % at 5.96 µM | 320,000 compounds, 0.68% hits | AID 2751; in the data active = inhibition above about 43%
MEKK3 PB1 HTS = MEKK3-MEK5 PB1 interaction, increase or decrease. bead-based flow cytometry, Alexa488-MEK5 binding to MEKK3; actives lie on both sides; 0 = blocked by unlabeled MEK5, 100 = vehicle. binding response (% of control), % at 10 µM. 290,000 compounds, 1.4% hits;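 active = binding response more than 3 SD above or below the average of its plate-row segment, actives on both sides; inconclusive = wells at one plate position flagged as instrument error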;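 note: Alexa488 bead fluorescence after subtracting the streptavidin-only scavenger bead signal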
ATG4B inhibitor = blocks human ATG4B protease cleavage of LC3 substrate; ATG4B cleavage of LC3-PLA2, NBD-HPC fluorescence, 1 h; inhibition, % at 8.33 µM; 340,000 compounds, 0.51% hits; AID 504462; in the data active = inhibition above about 40%
Target sequence (Q9Y4P1 whole entry, looked up): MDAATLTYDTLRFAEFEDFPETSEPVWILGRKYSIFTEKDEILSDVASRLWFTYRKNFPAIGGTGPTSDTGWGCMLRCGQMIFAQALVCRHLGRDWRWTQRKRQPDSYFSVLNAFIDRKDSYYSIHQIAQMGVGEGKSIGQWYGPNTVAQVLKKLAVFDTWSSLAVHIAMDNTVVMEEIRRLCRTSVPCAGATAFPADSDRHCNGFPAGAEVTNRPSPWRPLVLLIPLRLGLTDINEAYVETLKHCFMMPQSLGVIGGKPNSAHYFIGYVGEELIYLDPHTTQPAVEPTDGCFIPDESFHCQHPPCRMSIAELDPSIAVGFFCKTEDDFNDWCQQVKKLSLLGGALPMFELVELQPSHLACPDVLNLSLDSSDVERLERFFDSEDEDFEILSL
MEKK2mut PB1 HTS = signal of MEK5 binding to mutant human MEKK2 PB1 domain; bead flow cytometry, Alexa488-MEK5 binding to MEKK2 mutant; percent response, % at 10 µM; 290,000 compounds, 0.35% hits; in the data active = percent response above about 24%, passing the limit was not always enough
UBC13 inh = blocks human UBC13 polyubiquitin chain formation | P61088 | TR-FRET | inhibition, % at 20 µM | 330,000 compounds, 0.47% hits | AID 485273; in the data active = inhibition above about 45%, passing the limit was not always enough; inconclusive = no clear call, values can overlap the other calls
Target sequence (P61088 whole entry, looked up): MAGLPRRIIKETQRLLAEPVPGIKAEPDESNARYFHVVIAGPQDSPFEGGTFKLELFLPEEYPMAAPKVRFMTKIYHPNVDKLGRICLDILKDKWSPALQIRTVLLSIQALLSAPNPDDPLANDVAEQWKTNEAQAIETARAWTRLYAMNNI
MEKK2wt confirm = raises or lowers MEK5 binding to wildtype human MEKK2, retest | shares compounds with MEKK3 PB1 HTS | bead flow cytometry, Alexa488-MEK5 binding to MEKK2 WT; actives lie on both sides | binding response (% of control), % at 10 µM | 5,900 compounds, 2.4% hits; in the data active = binding response below about 16% or above about 210%; inactive = in between
MEKK2mut confirm = signal of MEK5 binding to mutant human MEKK2, retest. percent response, % at 10 µM. bead flow cytometry, Alexa488-MEK5 binding to MEKK2 mutant. AID 1893. shares compounds with MEKK3 PB1 HTS. 5,900 compounds, 2% hits; in the data active = percent response mostly above about 71%, no sharp cut-off; inactive = mostly below about 38%;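 note: higher means compound restores mutant binding toward wildtype level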
MEKK3-MEK5 inh = confirmation of inhibitors of MEK5 binding to human MEKK3; shares compounds with MEKK3 PB1 HTS; bead flow cytometry, Alexa488-MEK5 binding to MEKK3; active compounds read low; binding response (% of control), % at 10 µM; 5,900 compounds, 1.8% hits;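 active = binding response below 72% of control, or above a set upper limit, though filed actives all read lower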;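 note: lower values mean stronger disruption of MEK5 binding to MEKK3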
Numbers stand for hits; 0 = inactive; ? = inconclusive; - = no result given; [ ] = dose if it differs, or a comment. Hits are enriched below; roughly 3.1% of the tested compounds scored in any of these assays.

SMILES	MEKK2wt PB1 HTS	PREPL inhibitor	MEKK3 PB1 HTS	ATG4B inhibitor	MEKK2mut PB1 HTS	UBC13 inh	MEKK2wt confirm	MEKK2mut confirm	MEKK3-MEK5 inh
CCOC(=O)C1OC1(c1ccccc1)c1ccccc1 (stereo unspecified)	-	-	-	0	-	-	-	-	-
CN(C)CCCN(C(=O)c1ccc(S(=O)(=O)N(C)C2CCCCC2)cc1)c1nc2ccc(Br)cc2s1	195	0	0	0	32	0	0	0	0
O=C(CSc1ccc(-c2ccco2)nn1)NCc1ccccc1Cl	0	0	135	0	0	0	0	0	0
Cc1c(C(=O)N2CCOCC2)sc2nc(-c3ccccc3)cn12	-	0	-	0	-	0	-	-	-
CCCOc1ccc(C2NC(=O)NC2=O)cc1 (stereo unspecified)	0	0	123	0	0	0	0	0	0
CC(=O)N1CCN(C(=O)CCC(=O)O)CC1	7.0[inhibitor]	0	19[inhibitor]	0	0	0	0	0	0
CCOC(=O)C1NC(=O)CC1c1ccccc1 (stereo unspecified)	0	0	0	0	0	0	-	-	-
CCCCCC(=O)NC(=S)Nc1cccc(-c2nc3ncccc3o2)c1	0	0	0	0	0	0	-	-	-
O=C(COC(=O)COc1ccccc1)Nc1ccccc1OC(F)F	0	0	72.0[inhibitor]	0	0	0	0	0	0
CC1CCN(C(=O)COC(=O)/C=C/c2ccco2)CC1	-	0	-	0	-	0	-	-	-
Clc1ccc(-c2nc3cnccn3c2Nc2ccc3c(c2)OCO3)cc1	0	0	0	0	0	0	-	-	-
c1ccc(CNc2ccc(N3CCOCC3)cc2)cc1	-	0	-	0	-	0	-	-	-
O=C(CN1CCN(S(=O)(=O)c2ccccc2)CC1)Nc1ccccc1C(=O)c1ccccc1	0	0	128	0	0	0	0	0	0
CC(C)Sc1nc2[nH]ncc2c(=O)[nH]1	0	0	0	0	0	0	-	-	-
CCCC(=O)Nc1nc2nc(-c3ccccc3)cc(-c3ccccc3)n2n1	0.0[inhibitor]	0	0.0[inhibitor]	0	0	0	0	0	0
COc1ccc(S(=O)(=O)N2CCC(C(=O)N3CCc4ccccc4C3)CC2)cc1	0	0	0	0	0	0	-	-	-
Cc1ccc(-c2csc(N(CCCN(C)C)C(=O)c3ccco3)n2)cc1	202	0	0	0	0	0	0	0	0
Cc1cc(C)c2c(N)c(C(=O)Nc3ncc(C)s3)sc2n1	0	0	0	0	0	0	-	-	-
COc1ccc(C2=C/C(=C/c3cccnc3)C(=O)O2)cc1OC	0	0	0	0	0	0	-	-	-
O=C(NNc1nc(-c2ccccc2)cs1)c1cccs1	0	0	69[inhibitor]	0	0	0	0	0	0
CN1CCN(C2=Cc3ccccc3Sc3cc(F)ccc32)CC1	136	0	0	0	0	0	0	0	0
Cc1cc(C)cc(NC(=O)C2CCCN2C(=O)NC2CCCCC2)c1 (stereo unspecified)	0	0	0	0	0	0	-	-	-
CCCOc1ccc(C(=O)NCC(c2cccs2)N(C)C)cc1OC (stereo unspecified)	0	0	146	0	0	0	0	0	0
CC(C)(C)NC(=O)COc1ccc(CNCc2cccnc2)cc1	0	0	56[inhibitor]	0	0	0	0	0	0
CC(C)(C)C(=O)Cn1nc(Cl)nc1Cl	0	0	132	0	0	0	0	0	0
SMILES	MEKK2wt PB1 HTS	PREPL inhibitor	MEKK3 PB1 HTS	ATG4B inhibitor	MEKK2mut PB1 HTS	UBC13 inh	MEKK2wt confirm	MEKK2mut confirm	MEKK3-MEK5 inh
Oc1[nH]c2ccccc2c1N=NC(=S)NCCc1ccccc1	0	0	130	0	0	-	0	0	0
COc1ccc(NC(=O)CSc2nnc3ccc(-c4cccnc4)nn23)cc1OC	-	0	-	0	-	0	-	-	-
CC(C)(O)C#Cc1ccc(CN2CCN(C3CCCC3)C(CCO)C2)cc1 (stereo unspecified)	0	0	0	0	0	0	-	-	-
Cc1cc(C)c2oc(C(=O)Nc3nnc(C(C)C)s3)cc(=O)c2c1	0	0	212	0	0	0	0	0	0
CCn1c(C)[n+](Cc2ccccc2)c2ccc(Cl)cc21	5.0[inhibitor]	0	3.0[inhibitor]	0	0	0	0	0	0
CCOC(=O)Cc1csc(NC(=O)Cc2ccc([N+](=O)[O-])cc2)n1	0	0	132	0	0	0	0	0	0
O=C(CSc1nnc(-c2ccco2)o1)N1CCN(c2ccccc2)CC1	0	0	136	0	0	0	0	0	0
CC(=O)CSc1cc(C)nc2c(-c3ccccc3)c(C)nn12	0	0	129	0	0	0	0	0	0
O=C(COC(=O)c1cc(Cl)ccc1[N+](=O)[O-])Nc1cccc2ccccc12	0	0	0	0	0	0	-	-	-
Cc1ccc2nc(Cl)c(C3CC(c4cccs4)=NN3S(C)(=O)=O)cc2c1 (stereo unspecified)	0	0	0	0	0	0	-	-	-
CCC(=O)N(C)CCc1cc2c(c(OC)c1/C=N/NC(=O)[C@H]1C[C@@H]1c1ccccc1)OCO2	0	0	0	0	0	0	-	-	-
CCOc1ccc(NC(=O)CSc2nnc(C3CC3)n2C)cc1	0	0	0	0	0	0	-	-	-
CCC(C(=O)OCC(=O)NC1CCS(=O)(=O)C1)c1ccccc1 (stereo unspecified)	-	0	-	0	-	0	-	-	-
Fc1ccc(CSc2nnc(-c3ccco3)o2)cc1	0	0	1.0[inhibitor]	0	0	0	0	0	0
Cc1ccc(-n2cc(CN3CCC(CO)(Cc4ccccc4)CC3)cn2)cc1	0	0	0	-	0	0	-	-	-
N#CC1=C(S)N(c2ccccc2)C(c2ccc(-c3cccc(Cl)c3)o2)NC1=O (stereo unspecified)	0	0	130.0	0	0	0	0	0	0
COc1ccc(NC(=O)C2=CC=CN3CCS(=O)(=O)N=C23)c(OC)c1	-	0	-	0	-	0	-	-	-
CCC(=O)Nc1nc2ccc(S(C)(=O)=O)cc2s1	0	0	0	0	0	0	-	-	-
N#Cc1ccccc1OCC(=O)OCCCOC(=O)COc1ccccc1C#N	0	0	0	0	0	0	-	-	-
OCc1ccccc1OCCCN1CCC(Cc2ccccc2)CC1	194	0	0	0	24	0	0	0	0
O=C(CN1CCN(S(=O)(=O)c2ccc(Br)cc2)CC1)N/N=C/c1ccco1	0	0	162	0	0	0	0	0	0
O=C(/C(=N\Nc1ccccc1)Sc1nnnn1-c1ccccc1)c1ccccc1	0	0	138	0	0	0	0	0	0
